Several values for one entry are separate records, joined by “and”; a condition that tells them apart may be missing. Equal values may be shown once. Out of some 5,500 compounds screened, about 2,000 (36%) were called active. Not shown: some 18% with an inconclusive outcome. Cut-off read from the data, not from the text of the source: active = normalized growth mostly below about 0.91 (no sharp cut-off); inconclusive = no clear call, values can overlap the other calls; inactive = mostly above about 0.92. Some of the results follow.
Experiment: chemical genetic growth profiling, strain panel (AID 1159580);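 note: tested at 20 µM; growth read once vehicle control cultures reached saturation at 30 °C; 1 = growth at the plate median or of vehicle wells; lower values mean less growth of the strain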
Conditions: S. cerevisiae deletion strains, growth OD

Measured: normalized growth

C=CCC1(C(C)CCC)C(=O)N=C(S)NC1=O (stereo unspecified)
inactive: locus YAL013W, strain DEP1, active compounds read low 0.989 | locus YAL021C, strain ccr4, active compounds read low 0.989 | locus YAL026C, strain drs2, active compounds read low 1 | locus YAL030W, strain snc1, active compounds read low 0.984 | locus YBL061C, strain skt5, active compounds read low 0.975 | locus YBR009C, strain hhf1, active compounds read low 1.01 | locus YBR021W, strain FUR4, active compounds read low 0.982 | locus YBR023C, strain chs3, active compounds read low 0.986 | locus YBR171W, strain sec66, active compounds read low 0.949 | locus YBR229C, strain ROT2, active compounds read low 0.994 | locus YBR231C, strain swc5, active compounds read low 0.976 | locus YBR279W, strain paf1, active compounds read low 0.998 | locus YCL011C, strain gbp2, active compounds read low 0.974 | locus YCL016C, strain dcc1, active compounds read low 1 | locus YCL029C, strain bik1, active compounds read low 0.981 | locus YCL061C, strain MRC1, active compounds read low 0.982 | locus YCL069W, strain vba3, active compounds read low 0.99 | locus YCR088W, strain abp1, active compounds read low 0.967 | locus YDL005C, strain med2, active compounds read low 0.937 | locus YDL035C, strain GPR1, active compounds read low 0.985 | locus YDL040C, strain nat1, active compounds read low 0.973 | locus YDL074C, strain BRE1, active compounds read low 1.06 | locus YDL101C, strain DUN1, active compounds read low 0.979 | locus YDL134C, strain PPH21, active compounds read low 0.997 | locus YDL185W, strain tfp1, active compounds read low 0.958 | locus YDL192W, strain arf1, active compounds read low 0.976 | locus YDR001C, strain nth1, active compounds read low 0.949 | locus YDR069C, strain doa4, active compounds read low 0.949 | locus YDR101C, strain arx1, active compounds read low 0.988 | locus YDR137W, strain rgp1, active compounds read low 0.919 | locus YDR150W, strain NUM1, active compounds read low 0.994 | locus YDR159W, strain sac3, active compounds read low 0.952 | locus YDR162C, strain NBP2, active compounds read low 1.01 | locus YDR195W, strain ref2 0.885 | locus YDR297W, strain sur2, active compounds read low 0.983 | locus YDR318W, strain mcm21, active compounds read low 0.986 | locus YDR334W, strain swr1, active compounds read low 0.938 | locus YDR335W, strain msn5, active compounds read low 0.964 | locus YDR388W, active compounds read low 0.986 | locus YDR392W, strain spt3, active compounds read low 1.01 | locus YDR502C, strain sam2, active compounds read low 1 | locus YEL003W, strain gim4, active compounds read low 0.979 | locus YEL037C, strain rad23, active compounds read low 0.974 | locus YEL061C, strain CIN8 (second series), active compounds read low 0.968 | locus YEL061C, strain CIN8, active compounds read low 0.988 | locus YER015W, strain faa2, active compounds read low 0.957 | locus YER016W, strain bim1, active compounds read low 0.987 | locus YER110C, active compounds read low 0.981 | locus YER111C, strain swi4, active compounds read low 0.989 | locus YER155C, strain BEM2 (second series), active compounds read low 0.928 | locus YER155C, strain BEM2, active compounds read low 0.988 | locus YER167W, strain BCK2, active compounds read low 0.961 | locus YFR010W, strain ubp6, active compounds read low 0.952 | locus YGL078C, strain dbp3, active compounds read low 0.986 | locus YGL086W, strain mad1, active compounds read low 0.975 | locus YGL167C, strain pmr1, active compounds read low 0.962 | locus YGL173C, strain kem1, active compounds read low 0.999 | locus YGL227W, strain vid30, active compounds read low 0.954 | locus YGL240W, strain doc1, active compounds read low 0.944 | locus YGL248W, strain PDE1, active compounds read low 1 | locus YGL253W, strain hxk2, active compounds read low 0.969 | locus YGR078C, strain PAC10, active compounds read low 1.02 | locus YGR135W, strain pre9, active compounds read low 1.02 | locus YGR229C, strain SMI1, active compounds read low 1.02 | locus YGR252W, strain gcn5, active compounds read low 1.03 | locus YHR013C, strain ard1, active compounds read low 0.964 | locus YHR027C, strain rpn1, active compounds read low 0.977 | locus YHR030C, strain SLT2, active compounds read low 0.976 and 0.982 | locus YHR079C, strain IRE1 (second series), active compounds read low 0.987 | locus YHR079C, strain IRE1, active compounds read low 0.979 | locus YHR094C, strain hxt1, active compounds read low 0.968 | locus YHR129C, strain ARP1, active compounds read low 1 | locus YHR142W, strain chs7, active compounds read low 0.996 | locus YHR200W, strain rpn10, active compounds read low 0.965 | locus YIL066C, strain RNR3, active compounds read low 0.999 | locus YIL073C, strain SPO22, active compounds read low 0.934 | locus YIL125W, strain kgd1, active compounds read low 0.982 | locus YIR030C, strain dcg1, active compounds read low 0.978 | locus YJL092W, strain hpr5, active compounds read low 0.985 | locus YJL095W, strain BCK1 (second series), active compounds read low 0.975 | locus YJL095W, strain BCK1, active compounds read low 1.07 and 0.994 | locus YJL115W, strain asf1, active compounds read low 0.952 | locus YJL129C, strain trk1, active compounds read low 0.928 | locus YJL134W, strain LCB3, active compounds read low 0.979 | locus YJL154C, strain vps35, active compounds read low 0.965 | locus YJL164C, strain tpk1, active compounds read low 1.01 | locus YJL166W, strain qcr8, active compounds read low 0.969 | locus YJL168C, strain set2, active compounds read low 0.983 | locus YJL187C, strain SWE1 (second series), active compounds read low 1.01 | locus YJR043C, strain POL32, active compounds read low 0.978 | locus YJR066W, strain TOR1, active compounds read low 0.959
